The list is not random: actives were taken first. Their share in the collection is about 1.1%.
MOR-DOR inv ag – inverse agonist of human OPRM1-OPRD1 heterodimerization. cell-based MOR-DOR heterodimer luminescence, inverse agonism. P35372+P41143. inhibition, % at 9.3 µM. 340,000 compounds, 0.21% hits; in the data active = inhibition above about 22%, passing the limit was not always enough;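 also: 0% = cells with DMSO and 100% = wells without cells with DMSO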
HTR5A inv ctr – counter-screen for OPRM1-OPRD1 inverse agonists: human HTR5A inverse agonism | 340,000 compounds, 0.083% hits | P47898 | inhibition, % at 9.3 µM | AID 504634 | HTR5A cell line, luminescence; in the data active = inhibition mostly above about 23%, no sharp cut-off; inactive = mostly below about 18%;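 also: 0% = cells with DMSO and 100% = no-cell wells with DMSO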
HTR5A ag – counter-screen for OPRM1-OPRD1 agonists: human HTR5A agonism; activation, % at 9.3 µM; 340,000 compounds, 0.61% hits; HTR5A agonist assay, luminescence, cell-based; AID 504692; in the data active = activation mostly above about 9.5%, no sharp cut-off; inactive = mostly below about 7.6%;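 also: 0% = cells with vehicle only and 100% = reference agonist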
MOR-DOR ag-1 – agonists of human mu-delta opioid receptor heterodimerization; P35372+P41143; cells, OPRM1-OPRD1 heterodimerization, luminescence; activation, % at 9.3 µM; 340,000 compounds, 0.3% hits; AID 504326;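 also: 0% = vehicle-treated cells and 100% = reference agonist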
MOR-DOR ag-2 – promotes OPRM1-OPRD1 heterodimerization in HTR5A counter-screen. shares compounds with HTR5A ag. U2OS counter-screen cells, complementation luminescence, 3 h. activation, % at 9.3 µM. 800 compounds, 13% hits. AID 504913
HTR5A ag confirm – HTR5A (human) agonism, confirmation; AID 504915; HTR5A agonist cell assay, luminescence; activation, % at 9.3 µM; 800 compounds, 17% hits; shares compounds with HTR5A ag; in the data active = activation above about 17%;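 also: 0% = cells with vehicle only and 100% = full reference agonist response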
* hit, by the source's call; nt = no result given. Rule as the data show it, unless noted: active = activation above about 18%; inactive = the rest.

SMILES	MOR-DOR inv ag	HTR5A inv ctr	HTR5A ag	MOR-DOR ag-1	MOR-DOR ag-2	HTR5A ag confirm
COc1nc2ccccc2nc1N1CCN(C)CC1	7	-79	20*	-1	4	6
O=C1CSC2(CN3CCC2CC3)N1 (stereo not drawn)	2	10	-4	0	nt	nt
CCC(C)N=Cc1c(O)n(-c2ccccc2)c(=O)[nH]c1=O (stereo not drawn)	12	20	-2	-2	nt	nt
NCCc1c[nH]c2ccc(C(N)=O)cc12	11	-216	96*	-2	0	83*
O=c1c2ccccc2nc(/C=C/c2ccc(O)cc2)n1-c1ccccc1O	17	7	-3	-3	nt	nt
CCOc1cc(C2NCc3ccccc3-n3cccc32)ccc1O (stereo not drawn)	8	-9	2	-2	nt	nt
Clc1ccc(COC(Cn2ccnc2)c2ccc(Cl)cc2Cl)cc1 (stereo not drawn)	-79	6	9	14	nt	nt
CCC1C(c2ccccc2)NC(c2ccccc2)CC1(O)c1ccc(F)cc1 (stereo not drawn)	-40	-44	17*	8	9	1
CN(C)P(=O)(CCl)Nc1ccccc1 (stereo not drawn)	-6	12	0	1	nt	nt
CCCN(CCC)C1CCc2ccc(O)cc2C1 (stereo not drawn)	-9	-139	35*	2	31*	1
CC(c1ccccc1)[n+]1ccccc1 (stereo not drawn)	11	-12	6	-2	nt	nt
COc1ccc(OC)c(CN2CCN(C(=O)Cc3ccccc3)CC2)c1	11	9	-2	-2	nt	nt
CN1CCC(c2c[nH]c3ccccc23)C1 (stereo not drawn)	18	-106	29*	-4	23*	10

Screens as filed in PubChem.
